PubChem BioAssay AID2283131 (EPA ToxCast)
Inconclusive results are not listed. Activity calls are given as the source filed them. Rule for the calls: active = hit-call score of the fitted dose curve at least 0.9, where 1 is the maximum; inconclusive = response in the unintended direction; inactive = score below 0.9.

Target: human Bruton's Tyrosine Kinase (BTK), BTK (gene 695) (UniProt Q06187)
Assay: NVS_ENZ_hBTK: NovaScreen (NVS) Enzymatic Assay for human Bruton's Tyrosine Kinase (BTK)
Protocol: NVS_ENZ_hBTK is a biochemical, single-readout assay that uses extracted gene-proteins in a cell-free assay. Measurements were taken 1 hour after chemical dosing in a 96-well plate.NVS_ENZ_hBTK is one of one assay component(s) measured or calculated from the NVS_ENZ_hBTK assay. It is designed to make measurements of enzyme activity, a form of enzyme reporter, as detected with fluorescence intensity signals by Fluorescence and electrophoretic mobility shift technology.Data from the assay component NVS_ENZ_hBTK was analyzed into 1 assay endpoint. This assay endpoint, NVS_ENZ_hBTK, was analyzed in the positive analysis fitting direction relative to DMSO as the negative control and baseline of activity. Using a type of enzyme reporter, loss-of-signal activity can be used to understand changes in the enzymatic activity as they relate to the gene BTK. Furthermore, this assay endpoint can be referred to as a primary readout, because this assay has produced multiple assay endpoints where this one serves a enzymatic activity function. To generalize the intended target to other relatable targets, this assay endpoint is annotated to the kinase intended target family, where the subfamily is non-receptor tyrosine kinase. […]

human Bruton's Tyrosine Kinase (BTK), BTK (gene 695), sequence (Q06187 whole entry, looked up): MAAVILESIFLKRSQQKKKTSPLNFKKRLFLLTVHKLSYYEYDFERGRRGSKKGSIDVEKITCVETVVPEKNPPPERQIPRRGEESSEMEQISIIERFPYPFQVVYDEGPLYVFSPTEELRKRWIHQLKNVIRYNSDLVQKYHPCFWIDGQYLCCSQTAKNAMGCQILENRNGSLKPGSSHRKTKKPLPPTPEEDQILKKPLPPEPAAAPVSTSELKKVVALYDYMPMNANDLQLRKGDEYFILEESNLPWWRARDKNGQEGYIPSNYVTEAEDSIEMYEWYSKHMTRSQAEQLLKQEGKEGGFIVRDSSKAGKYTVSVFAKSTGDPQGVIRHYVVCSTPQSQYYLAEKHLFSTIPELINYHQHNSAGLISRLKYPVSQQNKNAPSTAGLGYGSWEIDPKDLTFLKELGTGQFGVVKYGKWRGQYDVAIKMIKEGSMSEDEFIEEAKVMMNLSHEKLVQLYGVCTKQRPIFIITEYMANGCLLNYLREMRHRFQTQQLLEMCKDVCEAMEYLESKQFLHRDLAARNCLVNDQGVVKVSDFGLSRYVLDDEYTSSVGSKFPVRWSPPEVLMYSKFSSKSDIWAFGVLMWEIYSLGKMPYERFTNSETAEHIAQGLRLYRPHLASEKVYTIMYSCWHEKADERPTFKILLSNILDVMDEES

Compound	outcome	AC50
COCCO	inactive	
S=C([S-])NCCNC(=S)[S-].[Mn+2]		45.5 µM (active)
